± gives the standard deviation of the averaged measurements. Over roughly 25,000 sequences, “ln(normalized median fluorescence intensity)” has its median near 8.6; the highest 2% begin near 10. This is one part of a sample in which the highest values are shown more often than they occur.
tested on: PfAP2-EXP AP2 domain (GST-tagged); experiment: gcPBM binding intensity (ln(normalized median fluorescence intensity)); higher = stronger DNA binding
Summary of the method: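 Binding intensity values are the highest Masliner-normalised natural-log median intensity among replicate spots of either probe orientation. The binding step lasted 1 h in 1× PBS with 1% milk, 0.2 mg/ml BSA, 0.5% salmon testes DNA and 0.03% Triton X-100, using GST-tagged P. falciparum DNA-binding domains expressed in E. coli on an Agilent 4 × 180k array of primer-extended double-stranded 36-bp intergenic genomic probes plus negative controls. Alexa488 anti-GST antibody and a 488 nm scan detected bound protein.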

Row | Sequence | gcPBM binding intensity (ln)
1 | ACACATATATATTATTATTATATAATATATATATAT [CACACA_negctrl_site1545] | 9.21 ± 0.15
2 | TATATATAAAACATATGTACATATATATATATATAT [XGTACX_site419] | 10.2 ± 0.24
3 | GATCTTTAAATTTATTGTACATAAATGTATATGTTA [XGTACX_site1107] | 8.59 ± 0.45
4 | TGTTGTAAATATGTTTGTACATAAATATATTATTTA [XGTACX_site5442] | 8.38 ± 0.35
5 | TATAAAATATAATTAGCACACATATATAAAATATAT [CACACA_site9355] | 8.21 ± 0.34
6 | TTTTTTATTTTAAAAACATGCATAAAATATAATAGT [TGCATGCA_site762] | 8.94 ± 0.42
7 | CAACAAAAGTTATTTACACACAAAAGGCAAGGAAAT [CACACA_site7013] | 8.94 ± 0.47
8 | ATGTATGTATATACTTGTACATATTCATATTAGTAT [XGTACX_site1118] | 8.45 ± 0.35
9 | CACAAGAAAGTTCACACACACACATATATATATATA [CACACA_site6009] | 10.2 ± 0.18
10 | ATTATACTTTCCATTCGTACATATATAAATAAATAA [XGTACX_site6245] | 8.93 ± 0.35
11 | TTGGTATAAAATTATAGTACATAAGGTAAATATAAA [XGTACX_site4698] | 8.56 ± 0.33
12 | TGGTATTAAGGAGAGGGTACAAAAAAAAAAAAAAAA [XGTACX_site1668] | 8.28 ± 0.49
13 | TAAATATATATATACACACACATACACAAAAAAAAA [CACACA_site3580] | 8.73 ± 0.42
14 | AAAAGGAACGGACACACACACATATATATATATATA [CACACA_site5894] | 10.2 ± 0.49
15 | TTGTTTCTTAAATTATTTATTTTATATTAAAAAAAA [XGTACX_negctrl_site224] | 8.31 ± 0.46
16 | AATGTACAAATACGTACACACATATATATATATATA [CACACA_site1542] | 10.1 ± 0.42
17 | TAAGGATGAATCCTTTGTACATATATATATATATAT [XGTACX_site1242] | 10.2 ± 0.28
18 | TAAATAAATAAAAAAACACACATATATATATATATA [CACACA_site4029] | 10.2 ± 0.32
19 | AAGAAAAACTTATATATATATATATATATATATATA [TGCATGCA_negctrl_site466] | 10.3 ± 0.29

Row | Sequence | gcPBM binding intensity (ln)
20 | TGACCGTTTTAAGAGTGTACAAAAAAAAAAAAAAAA [XGTACX_site4141] | 8.21 ± 0.43
21 | TTCATAATAAAAAGGTGTACATATATATATATATAT [XGTACX_site2829] | 10.34 ± 0.085
22 | TATTATTTTTTTATTCTATTAAAAAGAAAAAAATGA [CACACA_negctrl_site407] | 7.95 ± 0.47
23 | TGTAATAAATAGTACACACACACATATATATATATT [CACACA_site1388] | 8.73 ± 0.38
24 | GAAAAAAGAAATTAAACATGCATCTGCAAATTTAAA [TGCATGCA_site974] | 8.34 ± 0.42
25 | AAATAATTTACTTAATGTACATATATATATATATAT [XGTACX_site8594] | 10.59 ± 0.092
26 | TTACGATCATCAATATGTACATATATATATATATAT [XGTACX_site4301] | 10.2 ± 0.3
27 | AAAAAAAATATAATATGTACATATCTATATATCAAC [XGTACX_site4881] | 8.55 ± 0.38
28 | CGTATGCAAGGAACCACACACACACCCATAAATGTA [CACACA_site749] | 8.51 ± 0.45
29 | TGAACTCACGAGCACACACACACATATATATATATA [CACACA_site8248] | 10.2 ± 0.34
30 | TAAAGTGTAAAATTCACACACATATATATATATATA [CACACA_site4883] | 10.1 ± 0.36
31 | ATATATATATTAAATACACACATTTTTGATTAGGTT [CACACA_site3119] | 9.405 ± 0.078
32 | ATCTGACAAAAGTGTACACATATATATATATATATA [CACACA_site4814] | 10.2 ± 0.61
33 | GGAATTATAATAAATGGTACACATAAAAAAAAAAAA [XGTACX_site8343] | 8.77 ± 0.59
34 | ATATATATGTATGTATGTACTTATTTATTTATTTAT [XGTACX_site7740] | 8.32 ± 0.16
35 | TTTAAATAAAATATTACACACTTAGAAAAATATATA [CACACA_site3663] | 8.38 ± 0.28
36 | ATATATATATATATATGTACTGAATAAAGAACAAAA [XGTACX_site5400] | 10.1 ± 0.42
37 | CAATTAAAAAATAATACATGCATATAAATAGATATT [TGCATGCA_site427] | 8.71 ± 0.38
38 | ATATTAAGAATGTATACATGCATATATATATAGTAC [TGCATGCA_site219] | 9.17 ± 0.42

Row | Sequence | gcPBM binding intensity (ln)
39 | TTGTTTCCTTAATATTCACACACATATATATAATAT [CACACA_site8553] | 8.89 ± 0.48
40 | AAAAAAACACACACATATATATATATATATATATAT [GTGCAC_negctrl_site498] | 10.2 ± 0.41
41 | AAGTAATACAACACGCACATATATATATATATATAT [GTGCAC_negctrl_site89] | 10.3 ± 0.3
42 | CAATTCAATATATATACACACACACTATTAATAATT [CACACA_site9256] | 8.52 ± 0.41
43 | GAAAAAAAAAAAAATACACACAAATTGGTATAGAAT [CACACA_site380] | 8.53 ± 0.47
44 | TTTTTTTTTTTTTTGGGTACATAATAATAACAAGTG [XGTACX_site1034] | 8.28 ± 0.32
45 | AATTAAATATTATAAACACACATATAGATTATTTTT [CACACA_site6538] | 8.17 ± 0.49
46 | TATATAAACATATAAACATGCAATATATATATGTTA [TGCATGCA_site765] | 8.43 ± 0.2
47 | TTTGGGATAAAACAAAGTACTAACAAAATATATAAT [XGTACX_site8240] | 8.85 ± 0.47
48 | TGTTAATTAAAGGACTGTACACTAATAATTCTATAA [XGTACX_site5195] | 8.5 ± 0.34
49 | AATAAATGGAATGTCACACATATATATATATATATA [CACACA_site4869] | 10.2 ± 0.37
50 | ATATTCATATATACTTCACACACATTTTATCATTCA [CACACA_site8784] | 8.71 ± 0.39
51 | TTATTGTAAATATATGCATGTGCAAAATGAAAAAAA [TGCATGCA_site399] | 9.07 ± 0.18
52 | TGTTTATGTATCAATTGTACAAAAAAAAAAAAAAAA [XGTACX_site1590] | 8.26 ± 0.46
53 | CATATTAGGACAAAGTGTACATATATATATATATAT [XGTACX_site1172] | 10.3 ± 0.27
54 | GATATGTGTATAATATGTACATATATATATATATAT [XGTACX_site6531] | 10.2 ± 0.5
55 | CCACACTTAAAATACACACACACCAAAAAAAAAAAA [CACACA_site2709] | 8.43 ± 0.37
56 | AAAAAAAAATTAAAAACACACATATAAATAAATATA [CACACA_site6845] | 8.48 ± 0.48

Source: the supplement of paper PMC11417369
